Shown is part of a subset that was picked to be rich in hits.
TDP1 cell noCPT – qHTS for Inhibitors of human tyrosyl-DNA phosphodiesterase 1 (TDP1): qHTS in cells in absence of CPT; Potency, µM (titrated, usually from 46.2 µM), for the others: top-dose activity change, negative = growth inhibition, actives largely listed as inhibitors; DT40 Tdp1-/- hTDP1 cells, no CPT, ATP luminescence, 48 h; 15% of 420,000 active; also: potency is read from the fitted curve at half-maximal effect; nearly all actives have a fitted effect of over 55% in size
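Camptothecin absent (DMSO only). Human TDP1-complemented DT40 knockout cells, 400 cells/well, 37 °C for minimum 48 hr; ATP measured via CellTiter-Glo, 30 min dark incubation, luminescence.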
HT1080NT lethal – kills 2HG-producing HT-1080-NT fibrosarcoma cells. HT-1080-NT fibrosarcoma viability, CellTiter-Glo ATP luminescence, 48 h. Potency, µM (doses to about 46.1 µM), for the others: top-dose activity, negative = less viability, hits mostly cytotoxic. 1.6% of 360,000 active. AID 686970;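 also: NT is the 2HG producing partner of a matched IDH1 knockdown line; potency is read from the fitted curve at half-maximal effect; 0% = DMSO-treated cells and -100% = media-only wells without cells; nearly all actives have a fitted effect of over 55% in size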
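A 48-hour cytotoxicity screen used HT-1080-NT cells plated 2 hours before compound delivery. ATP-based CellTiter-Glo luminescence measured viability, normalized to DMSO and no-cell controls.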
DT40 TDP1 CPT – growth inhibition of DT40 Tdp1-/-;hTDP1 cells with camptothecin (screen for TDP1 inhibitors); Potency, µM (series often up to 46.2 µM), for inactives: at the top dose activity change, negative = growth inhibition, most hits filed as inhibitors; 12% of 420,000 active; chicken DT40 Tdp1-/-;hTDP1 cells + 20 nM CPT, ATP luminescence, 48 h; also: potency is read from the fitted curve at half-maximal effect; nearly all actives have a fitted effect of over 55% in size
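Cell growth measured by CellTiter-Glo luminescence after a minimum 48 h, 37 C compound exposure with 20 nM CPT in Tdp1-knockout DT40 cells stably expressing hTDP1, seeded 400/well; qHTS titration format.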
IL1B secr inh – inflammasome signaling inhibition, IL-1 beta readout; activity change, % at 57.5 µM; 4.7% of 360,000 active; THP-1 LPS/ATP IL-1B secretion, AlphaLISA, 16 h; hits give low values; in the data active = activity change below about -50%; inconclusive = mostly about -30% to -49%
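Secreted IL-1B measured by AlphaLISA bead assay after 16 h compound exposure of THP-1 cells; compounds (final up to 57.5 uM) added 1 h before LPS (250 ng/mL) and ATP (1.25 mM) stimulation; lower signal means less secretion.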
12-LOX inh – blocks human arachidonate 12S-lipoxygenase; P18054; 1.1% of 580,000 active; Potency, µM (top dose mostly 108 µM), without a hit: at the highest dose activity change, negative = inhibition, actives largely listed as inhibitors; purified 12hLO, xylenol orange hydroperoxide absorbance; also: potency is read from the fitted curve at half-maximal effect
Target sequence (P18054 whole entry, looked up): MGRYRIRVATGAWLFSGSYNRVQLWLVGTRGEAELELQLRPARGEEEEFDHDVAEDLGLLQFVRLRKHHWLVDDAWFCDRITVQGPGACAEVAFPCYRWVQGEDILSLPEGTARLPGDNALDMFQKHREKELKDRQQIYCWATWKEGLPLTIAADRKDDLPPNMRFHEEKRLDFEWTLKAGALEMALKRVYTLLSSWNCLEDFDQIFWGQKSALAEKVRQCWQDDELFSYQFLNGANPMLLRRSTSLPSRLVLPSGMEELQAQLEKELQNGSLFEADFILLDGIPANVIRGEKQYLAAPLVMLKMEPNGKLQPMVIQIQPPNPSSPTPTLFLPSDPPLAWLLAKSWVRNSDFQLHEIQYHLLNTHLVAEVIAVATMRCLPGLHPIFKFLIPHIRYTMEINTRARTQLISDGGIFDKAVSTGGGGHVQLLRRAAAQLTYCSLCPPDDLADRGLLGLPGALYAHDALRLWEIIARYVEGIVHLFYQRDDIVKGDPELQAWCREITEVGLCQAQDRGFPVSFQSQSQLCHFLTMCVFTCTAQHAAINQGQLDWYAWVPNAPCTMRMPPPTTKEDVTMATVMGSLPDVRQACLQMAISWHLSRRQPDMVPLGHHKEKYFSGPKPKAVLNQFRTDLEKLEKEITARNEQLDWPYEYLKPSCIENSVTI
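Purified human 12hLO (150 nM final) in 25 mM Hepes, 0.01% Triton X-100, pH 7.0 was preincubated 15 min at room temperature with compound. Then 40 uM arachidonic acid was added, 30 min. Hydroperoxide was read by Fe-XO absorbance ratio 573/405 nm.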
HT1080 IDH1KD tx – kills HT-1080 cells with IDH1 knockdown | 2% of 360,000 active | Potency, µM (doses to about 46.1 µM), without a hit: at the top dose activity, negative = toxicity, hits mostly cytotoxic | HT-1080 IDH1 knockdown viability, ATP luminescence, 48 h;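 also: potency is read from the fitted curve at half-maximal effect; 0% = DMSO wells and -100% = cell-free medium wells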
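HT-1080-IDH1KD cells (IDH1 knocked down), 750/well in RPMI with 5% FBS, treated with compound 48 h at 37 degrees C. Viability by CellTiter-Glo luminescence, normalised to DMSO and no-cell wells; concentration-response curves classed.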
The depositor's hits bear a star; ? = inconclusive; · = no result shown; [ ] = another dose, or the depositor's remark. Unless noted, calls follow the shape of the dose curve; as a rule, active = well fitted curve in the direction sought with a large enough effect; inconclusive = small, poorly fitted or top-dose-only effect, or another doubt; inactive = no such curve, though single readings can be large; an effect the other way counts as inactive or inconclusive. Unless noted, % is scaled to controls: 0 for no effect and ±100 for the full control effect.

SMILES | TDP1 cell noCPT | HT1080NT lethal | DT40 TDP1 CPT | IL1B secr inh | 12-LOX inh | HT1080 IDH1KD tx
CC(C)Sc1nc2sc3c(c2c(=O)n1-c1ccccc1)CCCC3 | 18µM* | · | ? | · | 0% | ·
CCNC(=O)c1ccccc1SCc1ccccc1 | -6% | -3% | -19% | 0 | 1% | 12%
CCn1c(SCC(=O)Nc2cc3c(cc2C(C)=O)OCO3)nnc1C1CC1 | · | · | · | · | -1% | ·
CCCCCCCCNS(=O)(=O)CCNCc1ccccc1 | ? | -5% | ? | ? | 26% | -3%
COc1ccc(-c2csc3ncnc(Nc4ccc(OC)cc4OC)c23)cc1 | ? | · | 4.1µM* | · | -3% | ·
COc1cc(C(=O)NCC(c2cccs2)S(=O)(=O)c2cccs2)cc(OC)c1OC (stereo not drawn) | ? | · | ? | · | 0% | ·
CCc1cnc2c(c1SCC(=O)NCc1ccccc1)c(=O)n(C)c(=O)n2C | ? | · | 12µM* | · | -21% | ·
COc1cccc(N/C(N)=N/c2nc(C(F)(F)F)cc(=O)[nH]2)c1 | ? | 7% | 10µM* | 19 | 18% | 15%
Cc1ccc2[nH]c(=O)c(CNS(=O)(=O)c3ccccc3)c(-c3ccccc3)c2c1 | 18µM* | -8% | ? | -10 | 21% | -20%
COc1ccc(Nc2cc(C(=O)NCCCN3CCN(C)CC3)c3ccccc3n2)c(OC)c1 | 23µM* | -10% | ? | ? | 17% | -2%
CC(C)CC1C(=O)N(Cc2cn(Cc3ccco3)nn2)CCS(=O)(=O)N1Cc1ccc(-c2ccc(Cl)cc2)cc1 (stereo not drawn) | 13µM* | ? | 18µM* | -53* | ? | ?
CCn1c(=O)c2cc(C(=O)N(CCN(C)C)Cc3ccccc3)sc2c2ccccc21 | 21µM* | · | -26% | · | ? | ·
CCOc1ccc(NC(=O)N2CCN(c3nc4ccccc4s3)CC2)cc1 | ? | 5% | -28% | -5 | 4% | 4%
CC[n+]1c(/C=C2/C=C(C)CC(C)(C)C2)sc2ccc(OC)cc21 | 1.2µM* | 21µM* | 2.3µM* | -112* | ? | ?
Cc1nn(CC(=O)N/N=C/c2cccs2)c(C)c1[N+](=O)[O-] | -28% | 8% | 3% | -24 | 49% | 3%
CCOC(=O)c1cc(S(=O)(=O)N2CCN(c3ccccc3)CC2)[nH]n1 | ? | · | ? | · | -21% | ·
Clc1ccc(CN(Cc2ccccc2)C(c2cccs2)c2nnnn2C2CCCC2)cc1 (stereo not drawn) | 15µM* | -16% | 15µM* | -14 | 0% | -17%
COc1ccc(O)c(C(=O)c2cnc3nc4ccccc4n3c2)c1 | 21µM* | -2% | 15µM* | 3 | ? | -10%
CCCNc1c(NC(=O)Nc2ccccc2F)c(=O)oc2ccccc12 | · | · | · | · | -7% | ·
CCCOc1ccc(CNC(=O)CCCN2C(=O)CSc3c2c(C)nn3-c2ccccc2)cc1 | ? | · | 21µM* | · | ? | ·
CCOc1ccc2c(n1)CCN(C(=O)c1ccn(CC)n1)C2 | · | · | · | · | 47% | ·
O=C(/C=C/c1ccccc1)CC(=O)c1ccccc1O | 18µM* | -17% | ? | -15 | 1% | 6%
CN(C)S(=O)(=O)c1cccc(NC(=O)c2cncc(Br)c2)c1 | ? | 6% | ? | -9 | -19% | 20%
COc1ccc(NC(=O)C(c2ccc(OC)cc2)n2c(=O)c(-c3ccco3)nc3ccccc32)cc1 (stereo not drawn) | ? | -14% | ? | -9 | ? | -22%
O=C(Nc1ccccc1)OCCNC(=O)c1cccc(Br)c1 | -25% | -6% | 0% | 20 | 34% | -26%
SMILES | TDP1 cell noCPT | HT1080NT lethal | DT40 TDP1 CPT | IL1B secr inh | 12-LOX inh | HT1080 IDH1KD tx
CC1(c2ccc3noc(-c4ccccc4)c3c2)OCCO1 | ? | 6% | -1% | ? | ? | 3%
CCOC(=O)c1sc(=S)n(-c2cc(F)ccc2F)c1N | -28% | -1% | ? | -18 | ? | ?
CCOC(=O)N1CCC(NC(=O)C2CCCN(Cc3nc(-c4cccc(C)c4)oc3C)C2)CC1 (stereo not drawn) | 2.6µM* | ? | 5.8µM* | -27 | 11% | ?
CC(C)Cn1cnc2c(Sc3c([N+](=O)[O-])ncn3C)nc(N)nc21 | ? | -8% | ? | -101* | ? | -12%
CCc1ccc2oc(-c3ccc(OC)cc3)cc(=Nc3cccc(C(=O)O)c3)c2c1 | ? | -4% | ? | -66* | ? | -20%
O=C(COc1ccccc1)N1CCN(C(=O)c2cccc(F)c2)CC1 | -10% | -14% | -6% | -6 | -11% | 2%
COc1ccccc1CNc1nc(-c2cccc(C#N)c2)nc2ccccc12 | ? | · | ? | · | -24% | ·
Cc1cccc(-c2nc3cc(NC(=O)c4ccc(C)c([N+](=O)[O-])c4)ccc3o2)c1 | · | · | · | · | -28% | ·
C[C@H]1CCC[C@]2(C)C[C@H]3OC(=O)C(CN4CCCCCC4)[C@H]3C=C12 (stereo partly drawn) | ? | 16µM* | ? | -98* | 13% | ?
COCCCNC(=O)N1CCC2(CC1)CC(N(Cc1ccc(F)cc1)C1CC1)CCO2 (stereo not drawn) | · | · | · | · | 38% | ·
Cc1cccc(-c2noc(CNC(=O)CN(C)S(=O)(=O)c3ccc4ccccc4c3)n2)c1 | · | · | · | · | -2% | ·
CCNc1nc(NC(C)(C)C)nc(Oc2ccc(=O)n(-c3ccccc3)n2)n1 | 21µM* | -13% | 16µM* | 17 | 18% | -5%
O=C1NCCOCCCN(C(=O)c2ccsc2)[C@H]2CCCC[C@@H]12 | · | · | · | · | 66% | ·
O=C(Nc1ccc(C(=O)N(Cc2ccccc2)C2CC2)cc1)c1cccs1 | · | · | · | · | 10% | ·
Cc1nc2cc(-c3ccccc3)nn2c(C)c1CCC(=O)N1CCN(c2ccc(F)cc2)CC1 | 10µM* | · | 23µM* | · | -19% | ·
Cc1ccc(C(=O)c2cn(CC(=O)NCc3ccccc3)c3nc(C)ccc3c2=O)cc1 | -2% | · | -12% | · | -7% | ·
Cc1ccccc1C(=O)Nc1ccc(-c2nc3ccc(C(=O)c4ccccc4)cc3[nH]2)cc1 | 5.2µM* | -22% | 9.2µM* | 25 | 0% | ?
COc1ccc(N2C(=O)CSC23C(=O)N(CC(=O)NCc2ccccc2)c2ccccc23)cc1 (stereo not drawn) | ? | · | -5% | · | -5% | ·
CC(C)c1nc2cc(NC(=O)c3ccc[nH]c3=O)ccc2o1 | · | · | · | · | -2% | ·
O=C(O)c1ccc(/C=C2\SC(=S)N(NC(=O)c3ccccc3[N+](=O)[O-])C2=O)cc1 | -6% | 1% | -3% | -10 | -7% | 0%
CCCCc1nnc2sc(-c3ccc(OC)c(OC)c3)nn12 | · | · | · | · | -21% | ·

From PubChem
